PubChem BioAssay (Tox21)
“And” between values parts separate entries of the source, which are not always exact repeats. Equal entries are not always repeated. Records with an inconclusive call do not appear. Where a call stands in place of a potency, no number is given. Some compounds were tested as several samples or in several runs, with calls that do not always agree. The source made the active and inactive calls. Unless noted, calls follow the shape of the dose curve; as a rule, active = well fitted curve in the direction sought with a large enough effect in the repeat runs; inconclusive = weak or mixed curves; inactive = no such curve, though single readings can be large; an effect the other way counts as inactive or inconclusive.

Columns and labels:
[1] = qHTS assay for small molecule agonists of the p53 signaling pathway (AID 651631; calls by dose curve; also: nearly all actives have a fitted effect of over 15% in size; also: potency is read from the fitted curve at half-maximal effect)
Procedure, shortened: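 Quantitative high-throughput format: 4,000 p53RE-bla HCT-116 cells/well, 5 h pre-incubation, 16 h compound exposure at 37 °C, 2 h room-temperature substrate step, fluorescence intensity measured.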

[2] = qHTS assay for small molecules that induce genotoxicity in human embryonic kidney cells expressing luciferase-tagged ATAD5 (AID 651632); also: nearly all actives have a fitted effect of over 15% in size
Procedure, shortened: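 Luminescent reporter readout, HEK293T ATAD5-luc line: 16 hr drug exposure (37C, 5% CO2) followed by Amplite, 30 min RT.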

[3] = qHTS assay for small molecules that induce genotoxicity in human embryonic kidney cells expressing luciferase-tagged ATAD5 - cell viability (AID 651634; calls by dose curve; also: nearly all actives have a fitted effect of over 25% in size; also: potency is read from the fitted curve at half-maximal effect)
Procedure, shortened: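 Viability read: CellTiter-Fluor fluorescence, 30 min at 37C. Cells: HEK293T, luciferase-tagged ATAD5. Exposure: 15.5 hr, 37C, 5% CO2, compound or DMSO vehicle.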

[4] = qHTS assay for small molecule disruptors of the mitochondrial membrane potential - cell viability (AID 720634; calls by dose curve; also: nearly all actives have a fitted effect of over 20% in size; also: potency is read from the fitted curve at half-maximal effect)
Procedure, shortened: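 HepG2, 1 hr compound, 37 C. ATP luminescence via CellTiter-Glo, 30 min RT, same well as m-MPI.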

[5] = qHTS assay to test for compound auto fluorescence at 590 nm (red) in HepG2 cells (AID 720674)
Procedure, shortened: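 Compound auto-fluorescence is scored relative to Rose Bengal sodium, measured at 540/590 nm in live HepG2 cultures after 1 hr compound contact (37 C, 5% CO2).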

[6] = qHTS assay to test for compound auto fluorescence at 535 nm (green) in HepG2 cells (AID 720675)
[7] = qHTS assay to test for compound auto fluorescence at 460 nm (blue) in HEK293 cells (AID 720678); also: potency is read from the fitted curve at half-maximal effect
Procedure, shortened: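 HEK293 cells (2,000/well, medium with 10% dialyzed FBS) attached 4-5 hr, then exposed to compound overnight at 37C, 5% CO2. Blue fluorescence read at 405/460 nm, with triamterene as reference fluorophore.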

[8] = qHTS assay for small molecule agonists of the p53 signaling pathway - cell viability (AID 651633; calls by dose curve; also: nearly all actives have a fitted effect of over 30% in size; also: potency is read from the fitted curve at half-maximal effect)
Procedure, shortened: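 p53RE-bla cells, seeded at 4,000 per well and rested 5 h at 37 C/5% CO2, received compounds in DMSO for 16 h at 37 C. CellTiter-Glo was then added, and luminescence was read after 30 min at room temperature to gauge cytotoxicity.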

[9] = qHTS assay for small molecule disruptors of the mitochondrial membrane potential (AID 720635); also: potency is read from the fitted curve at half-maximal effect
Procedure, shortened: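 HepG2 cells (2,000/well) attached overnight at 37C, then took compound for 1 hr at 37C, 5% CO2. Mito-MPS dye was added for 30 min; fluorescence was read at 490/535 nm (monomers) and 540/590 nm (aggregates).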

[10] = qHTS assay to test for compound auto fluorescence at 590 nm (red) in HEK293 cells (AID 720679)
Procedure, shortened: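 HEK293 cells (2,000/well, 10% dialyzed FBS) attached 4-5 hr, then dosed with compound or DMSO and incubated overnight at 37C, 5% CO2. Red fluorescence read at 540/590 nm, Rose Bengal sodium as reference fluorophore.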
Tags tell the direction and shape of the fitted curve or compound fluorescence and quenching.

SMILES | Potency [1] | Potency [2] | Potency [3] | Potency [4] | outcome [5] | Potency [6] | Potency [7] | Potency [8] | Potency [9] | outcome [10]
Oc1c(Cl)cc(Cl)cc1Sc1cc(Cl)cc(Cl)c1O | 11.9 µM (active) and 34.9 µM (active) and 21.7 µM (active) | inactive | 11.9 µM (active) and 30.7 µM (active) and 48.6 µM (active) | 13.7 µM (active) and inactive | inactive | inactive | inactive |  |  | 
CCCCC(CC)COC(=O)CC(C(=O)OCC(CC)CCCC)S(=O)(=O)O (centres undefined) |  | inactive | inactive | inactive | inactive | inactive | inactive | 29.8 µM (active) and 58.8 µM (active) and 61.1 µM (active) | 58.8 µM (active) | inactive
CC(C)(C)NC(=O)[C@@H]1CN(Cc2cccnc2)CCN1C[C@@H](O)C[C@@H](Cc1ccccc1)C(=O)N[C@H]1c2ccccc2C[C@H]1O | inactive |  |  | 13.3 µM (active) and inactive | inactive | inactive | inactive |  | 7.5 µM (active) | inactive
CCN(CC)c1ccc2c(C)cc(=O)oc2c1 | 30.9 µM (active) and 27.3 µM (active) | inactive |  |  | inactive | inactive | 39.8 µM [fluorescent] (active) | inactive |  | inactive
NC12CC3CC(CC(C3)C1)C2 |  | inactive | inactive | inactive | inactive | inactive | inactive | inactive |  | inactive
CCCCCCCCCCCCc1ccccc1O |  | inactive | 30.6 µM (active) | inactive |  | inactive | inactive | 26.9 µM (active) and 24.3 µM (active) | 2.14 µM (active) and 2.43 µM (active) | inactive
Cc1c(O)cccc1C(=O)N[C@@H](CSc1ccccc1)[C@H](O)CN1C[C@H]2CCCC[C@H]2C[C@H]1C(=O)NC(C)(C)C |  | inactive | 21.1 µM (active) and 23.7 µM (active) | inactive |  | inactive | inactive | 21.1 µM (active) | 10.6 µM (active) and 7.49 µM (active) | inactive
CC(=O)O[C@]1(C(C)=O)CC[C@H]2[C@@H]3C[C@H](C)C4=CC(=O)CC[C@]4(C)[C@H]3CC[C@@]21C |  | inactive | inactive |  | inactive | inactive | inactive | inactive |  | 
C1COC(NC(C2CC2)C2CC2)=N1 |  | inactive | inactive | inactive |  | inactive | inactive | inactive | inactive | 
O | inactive |  | inactive | inactive | inactive | inactive |  | inactive | 31 µM (active) | inactive
CCCN[C@H]1CCc2nc(N)sc2C1 | inactive |  | inactive | inactive |  | inactive | inactive | inactive | inactive | inactive
CC(C)(c1ccccc1)c1ccc(Nc2ccc(C(C)(C)c3ccccc3)cc2)cc1 |  | inactive | inactive | inactive | inactive | inactive | inactive | inactive | 21.7 µM (active) and 27.3 µM (active) | inactive
CCCCCCCCCCCCCC[P+](CCCC)(CCCC)CCCC |  | inactive | 30.5 µM (active) and 27.3 µM (active) |  | inactive | inactive | inactive | 24.2 µM (active) and 15.4 µM (active) | 542 nM (active) and 486 nM (active) | inactive
Cc1cc(OCCOCC[N+](C)(C)Cc2ccccc2)ccc1C(C)(C)CC(C)(C)C |  | inactive |  | 12.1 µM (active) |  | inactive | inactive |  | 16.8 µM (active) and 3.05 µM (active) | 
Clc1ccc2c(c1)C(N1CCNCC1)=Nc1ccccc1O2 |  | inactive |  | inactive |  | inactive | inactive | inactive |  | inactive
CC(COc1ccccc1)N(CCCl)Cc1ccccc1 (centres undefined) |  |  |  | inactive | inactive | inactive |  |  | inactive and 43.7 µM (active) and 43.3 µM (active) | 
CCN(CC)CCOc1ccc(/C(=C(\Cl)c2ccccc2)c2ccccc2)cc1 |  |  | inactive |  |  | inactive | inactive | 29.8 µM (active) and 49.6 µM (active) |  | inactive
O=C(Nc1ccccc1SSc1ccccc1NC(=O)c1ccccc1)c1ccccc1 |  | inactive |  |  | inactive | inactive | inactive | inactive | 7.74 µM (active) and 15.4 µM (active) | 
COC(=O)/C=C/c1ccccc1 |  | inactive |  |  | inactive | inactive |  | inactive |  | inactive
CN(C)c1ccc(C(=C2C=CC(=[N+](C)C)C=C2)c2ccccc2)cc1 |  | inactive |  | inactive and 17.2 µM (active) | inactive | inactive | inactive | 23.7 µM (active) and 273 nM (active) | 29.8 µM (active) and 77 nM (active) | inactive
O=C1CC2(CCCC2)CC(=O)N1CCCCN1CCN(c2ncccn2)CC1 |  | inactive |  | inactive | inactive | inactive | inactive |  | inactive and 30.6 µM (active) | 
CCCCCCC(O)CCCCCCCCCCC(=O)O (centres undefined) |  | inactive |  | inactive and 54.5 µM (active) | inactive | inactive | inactive | inactive | inactive and 54.5 µM (active) | inactive
c1ccc2c(c1)-c1cccc3c1c-2cc1ccccc13 |  | inactive | inactive |  |  | inactive | inactive |  | 13.4 µM (active) and 13.7 µM (active) | inactive
